Screening results as filed in PubChem.
Rows were chosen to be rich in hits. Some 11% of all compounds tested hit in one or more screens of this group.
FBPA coupling cs: qHTS Assay for Inhibitors of Fructose-1,6-bisphosphate Aldolase from Giardia Lamblia: Coupling assay counterscreen. coupling enzyme system counterscreen, AmpLite Red fluorescence. activity change, negative = inhibition, % at 58.2 µM, hits read low. 290,000 compounds, 0.67% hits. AID 2472, 2010; in the data active means activity change below about -30%
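Compounds tested against the coupling enzymes alone at 57.5 uM final; readout was AmpLite Red fluorescence (525/598 nm) after 20 min at RT.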
Sfp PPTase inh: qHTS Assay for Inhibitors of Bacillus subtilis Sfp phosphopantetheinyl transferase (PPTase); 4'-phosphopantetheinyl transferase ffp (Bacillus subtilis), Q9F4F7; Biochemical Sfp PPTase activity, qHTS; Potency, µM, inactives show largest response in the series, negative = inhibition, usual class: inhibitors; 310,000 compounds, 3.5% hits; AID 1490, 2009;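 further: the enzyme is Sfp with the accession as filed and its product quenches rhodamine fluorescence; potency means the concentration at half of the fitted maximal effect; 0% = enzyme reaction without inhibitor and -100% = no enzyme wells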
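Sfp 15 nM + cpd, 15 min RT; start w/ rhodamine-CoA 5 uM, BHQ-2-YbbR 12.5 uM (final); 50 mM Hepes pH 7.6, 10 mM MgCl2, 0.01% NP-40, 0.01% BSA; read 525/598 nm at 0 and 30 min.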
Tau ThT inhib: qHTS for Inhibitors of Tau Fibril Formation, Thioflavin T Binding; Potency, µM (series often up to 57.4 µM), inactives show at the highest dose activity, negative = inhibition, actives largely listed as inhibitors; Microtubule-associated protein tau (Homo sapiens), P10636; recombinant tau K18 P301L, heparin-induced fibrillization, ThT fluorescence; 270,000 compounds, 2.1% hits; further: potency means the concentration at half of the fitted maximal effect; nearly all actives have a fitted effect of over 55% in size
Target sequence (P10636 561-689 P618L limits assumed): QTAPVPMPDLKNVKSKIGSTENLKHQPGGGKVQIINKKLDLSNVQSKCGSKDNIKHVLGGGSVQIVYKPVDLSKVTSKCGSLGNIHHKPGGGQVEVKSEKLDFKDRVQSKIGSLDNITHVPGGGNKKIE
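Tau K18 P301L fragment (15 uM unlabeled plus 0.24 uM Alexa 594-labeled) in 100 mM sodium acetate pH 7 with compound, fibrillization induced by 20 uM heparin for 6 hr at 37 C. Thioflavin T (30 uM) added, fluorescence read after 1 hr (ex 450, em 510 nm).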
Tau FP inhib: qHTS for Inhibitors of Tau Fibril Formation, Fluorescence Polarization; Microtubule-associated protein tau (Homo sapiens), P10636; K18 P301L tau heparin fibrillization, Alexa594 FP, 6 h; Potency, µM (doses to about 57.7 µM), inactives show at the highest dose activity, negative = inhibition, actives largely listed as inhibitors; 280,000 compounds, 0.39% hits; AID 1468, 2008; further: potency means the concentration at half of the fitted maximal effect; nearly all actives have a fitted effect of over 55% in size
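Recombinant K18 P301L […], labeled with Alexa 594 at 0.24 uM over 15 uM unlabeled; heparin inducer 20 uM final; 37 C, 6 hr; FP endpoint.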
G9a block: qHTS Assay for Inhibitors of Histone Lysine Methyltransferase G9a. Histone-lysine N-methyltransferase EHMT2 (Homo sapiens), Q96KQ7. G9a H3K9 monomethylation, AlphaScreen, 2 h. Potency, µM (doses to about 102 µM), for the others: at the highest dose activity, negative = inhibition, hits mostly inhibitors. 350,000 compounds, 8.8% hits; further: potency means the concentration at half of the fitted maximal effect; nearly all actives have a fitted effect of over 75% in size
Target sequence (Q96KQ7 913-1193 limits assumed): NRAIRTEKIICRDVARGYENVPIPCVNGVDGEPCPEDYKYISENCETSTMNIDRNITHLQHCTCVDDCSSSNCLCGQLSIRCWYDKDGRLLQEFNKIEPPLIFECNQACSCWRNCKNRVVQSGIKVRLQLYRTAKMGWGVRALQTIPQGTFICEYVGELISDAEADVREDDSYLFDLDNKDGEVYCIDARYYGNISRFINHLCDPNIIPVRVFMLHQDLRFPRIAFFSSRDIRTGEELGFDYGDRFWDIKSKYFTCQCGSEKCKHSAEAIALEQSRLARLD
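Readings reflect AlphaScreen signal from monomethyl-H3K9 antibody detection. HMT at 20 nM; substrate b-H3K9 500 nM; cofactor SAM 20 uM; 2 h RT reaction; compounds tested as titrations in qHTS with 15 min preincubation.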
Tau fluor cs: Counterscreen qHTS for Inhibitors of Tau Fibril Formation, Fluorescence Polarization; tau K18 P301L Alexa594 fluorescence, heparin fibrillization; Potency, µM (highest dose often 57.7 µM), inactives show at the top dose activity change, negative = decrease; 280,000 compounds, 0.93% hits; AID 1463, 2008; further: potency means the concentration at half of the fitted maximal effect; nearly all actives have a fitted effect of over 55% in size
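Human tau K18 P301L (15 uM unlabeled, 0.24 uM Alexa 594-labeled) in 100 mM sodium acetate pH 7 with 20 uM heparin, 6 hr at 37 C. ThT 30 uM added, 1 hr ambient; Alexa 594 FP and total fluorescence read at 555/632 nm.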
An asterisk follows results filed as active; u = inconclusive; x = no result shown; [ ] = remark or other dose. Unless noted, the call rests on the fitted dose curve; in most records, active means well fitted curve in the direction sought with a large enough effect; inconclusive means small, poorly fitted or top-dose-only effect, or another doubt; inactive means no such curve, though single readings can be large; an effect the other way counts as inactive or inconclusive. Unless noted, on the % scale 0 is the no-effect control and ±100 the full control effect.

SMILES | FBPA coupling cs | Sfp PPTase inh | Tau ThT inhib | Tau FP inhib | G9a block | Tau fluor cs
COc1cccc(C(=O)/C=C2\Sc3ccccc3N2C)c1 | -20 | -11% | u | 2% | 54% | -24%
Cc1ccc(-c2nc(CN(C)C)cc(CN(C)C)c2O)cc1 | -2 | -1% | -2% | -3% | 50µM* | 3%
COc1cccc(Nc2nc(-c3cccs3)nc3ccccc23)c1 | -1 | 2% | 10% | 25µM* | 74%[59 µM] | u
O=C(CSc1nnnn1-c1ccccc1)c1ccco1 | 1 | 8% | -1% | 1% | 50µM* | 4%
Cc1cccc(-n2ccc(=O)c(C(=O)O)n2)c1 | 0 | 10% | x | x | 19% | x
Cc1ccc(S(=O)(=O)N2CCCc3cc(NC(=O)c4ccc(C(F)(F)F)cc4)ccc32)cc1 | x | x | -14% | u | 12%[59 µM] | u
CCN(CC)S(=O)(=O)c1ccc(NC(=O)CCNC(=O)c2ccco2)cc1 | -1 | 10% | x | x | u | x
O=C(Nc1ccccc1N1CCCC1)c1ccccc1Cl | -1 | 12% | x | x | 40µM* | x
C[C@@H](c1ccccc1)N1C(=O)[C@H]2[C@H]3[C@H](O)[C@H](O)C/C(=N/OCc4ccccc4)[C@@H]3CC[C@@H]2C1=O | 5 | 2% | -8%[11.5 µM] | -9%[11.6 µM] | x | -10%[11.6 µM]
CN(CC(=O)NCc1ccc(F)cc1)Cc1ccc(Br)cc1 | 3 | -4% | x | x | 11% | x
COc1cccc(CNC(=O)c2[nH]c3cc(C)ccc3c2Sc2ccccc2)c1 | x | x | -8% | 5% | u | -23%
Cc1cc(Cl)c(OCCCCNC(C)(C)C)c(Br)c1 | 3 | -21% | -3% | -2% | 8.9µM* | -6%
O=C(N/N=C/c1sc(=O)n(-c2ccccc2)c1Cl)c1ccncc1 | 3 | -17% | u | -3% | 50µM* | -9%
Nc1ccc(N=Nc2ccccc2)c2ccccc12 | -5 | -15% | 7.1µM* | u | 10µM* | 13µM*[quencher]
Cc1cc(C)cc(NC(=O)C(=O)NCC(c2cccnc2)N2CCc3ccccc32)c1 (centres undefined) | x | x | -1% | -11% | 1%[59 µM] | u
O=C(CN1C(=O)NC2(CCCCC2)C1=O)N1CCN(S(=O)(=O)c2ccc(Cl)s2)CC1 | x | x | x | x | 18µM* | x
COc1ccc(N(C)S(=O)(=O)c2ccc3c(c2)n(C)c(=O)c(=O)n3C)cc1 | x | x | -5% | -3% | 10%[59 µM] | -10%
O=C(CSc1ccc2nnc(-c3cccc(F)c3)n2n1)N1CCCc2ccccc21 | 4 | -17% | -2% | 0% | u | -9%
CC(C)Cn1c(-c2ccncc2)n[nH]c1=S | 0 | u | 1% | -4% | 7.1µM* | 0%
NC(=O)COc1c(-c2ccco2)oc2ccccc2c1=O | -25 | 89µM* | 7% | 8% | -50% | 7%
C/C(=N\N1CCN(c2ccc(Cl)cc2)CC1)c1cccc([N+](=O)[O-])c1 | 0 | -14% | u | 1% | 22µM* | u
Nc1nc(SCC(=O)c2c(N)n(Cc3ccccc3)c(=O)[nH]c2=O)n[nH]1 | 2 | 10% | 2% | -6% | 31%[12.7 µM] | -1%
CCOC(=O)C1CCN(c2nc(N)c3c(N)nc(SCC(=O)O)cc3c2C#N)CC1 | -32* | 6.3µM* | u | u | 8.9µM* | -17%
CCc1ccc(NC(=O)N2CC=C(c3c[nH]c4ccccc34)CC2)cc1 | x | x | 7.1µM* | -1% | u | 13µM*[quencher]
CC(=O)Nc1ccc(NC(=O)c2ncoc2-c2ccco2)cc1 | x | x | -18% | 2% | 13%[59 µM] | -5%
SMILES | FBPA coupling cs | Sfp PPTase inh | Tau ThT inhib | Tau FP inhib | G9a block | Tau fluor cs
C/C(=N\NC(=O)c1ccncc1)c1ccc(N2CCOCC2)cc1 | x | x | x | x | 28%[12.7 µM] | x
COc1cccc(-n2ccnc2SCC(=O)Nc2cccc3ccccc23)c1 | x | x | -10% | 7% | u | -15%
COCC(C)n1c(COc2ccccc2F)nnc1SCC(=O)Nc1oc(C)c2c(C)n[nH]c(=O)c12 (centres undefined) | x | x | x | x | 10µM* | x
Cc1nnc2ccc(-c3ccc(NC(=O)c4ccc(Cl)nc4)cc3)nn12 | 1 | 12% | -7% | 4% | 79µM* | -2%
O=C(Nc1nnc(SCc2ccc(F)cc2)s1)c1cccnc1Cl | 8 | 26% | -6% | -2% | u | -9%
COc1ccc(CCNC(=O)c2nnn(CC(=O)Nc3cccc(F)c3)c2N)cc1OC | 0 | -14% | -8% | -1% | 45µM* | -14%
Cc1c(-c2nsc(NC(=O)c3cccs3)n2)nnn1-c1ccc(Cl)cc1 | x | x | u | u | -29%[59 µM] | 2%
CCC(=O)N/N=C/c1ccc(-c2ccc(Cl)cc2)o1 | 0 | 3% | u | 7% | -34% | -9%
COC(=O)c1ccc(CN2CCN(CC=C(C)C)C(CCO)C2)cc1 (centres undefined) | 12 | 14% | -3% | -7%[2.34 µM] | 45µM* | 9%[2.34 µM]
Cc1cccc(C(=O)Nc2ccc(C(=O)N3CCCCC3C)cc2)c1 (centres undefined) | 1 | 14% | x | x | 52% | x
Cc1ccccc1-c1nnn(CC(=O)Nc2ccc3c(c2)OCCO3)n1 | 0 | -7% | 1% | -5% | 1%[59 µM] | -24%
O=C(O)Cc1sc(NCCc2ccccc2)nc1-c1ccc(F)cc1 | 6 | -6% | x | x | u | x
CCN1CCN(c2oc(-c3ccccc3C)nc2S(=O)(=O)c2ccccc2)CC1 | x | x | x | x | 35µM* | x
CCCNC(=O)c1ccccc1NC(=O)c1ccccc1SC | 1 | -8% | 11% | 7% | 25µM* | 2%
S=c1[nH]nc(-c2ccncc2)n1/N=C/C=C/c1ccccc1 | 3 | -19% | -18% | -4% | u | -18%
COC(=O)c1ccccc1NC(=S)NC(NC(=O)c1ccccc1[N+](=O)[O-])C(Cl)(Cl)Cl (centres undefined) | 1 | -2% | u | 4% | 3.5µM* | u
COc1ccc2nc(N3C(=O)C(O)=C(C(=O)c4ccco4)C3c3ccc(C)o3)sc2c1 (centres undefined) | x | x | x | x | 25µM* | x
